Only some compounds are listed: those with a hit (about 21% of all), similar ones and a draw of the others.
IL1B secr inh = blocks inflammasome-driven IL-1 beta release. THP-1 LPS/ATP IL-1B secretion, AlphaLISA, 16 h; active compounds read low. activity change, % at 57.5 µM. actives 4.7% (n = 360,000); in the data active = activity change below about -50%; inconclusive = mostly about -30% to -49%
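Secreted IL-1B measured by AlphaLISA bead assay after 16 h compound exposure of THP-1 cells; compounds (final up to 57.5 uM) added 1 h before LPS (250 ng/mL) and ATP (1.25 mM) stimulation; lower signal means less secretion.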
VP16 counter = Gal4-VP16 reporter inhibition counter-screen. Drosophila S2 Gal4-VP16 UAS-luciferase, luminescence, 20 h. Potency, µM (top dose mostly 53.6 µM), without a hit: top-dose activity, negative = inhibition, actives largely listed as inhibitors. actives 3.5% (n = 310,000);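 note: Gal4-VP16 expression switched on by copper sulfate through the metallothionein promoter; potency is the fitted concentration of half-maximal effect; nearly all actives have a fitted effect of over 50% in size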
RORgamma inh = ROR gamma (mouse) transcription inhibition; Potency, µM (titrated, usually from 53.6 µM), for the others: at the top dose activity change, negative = inhibition, actives largely listed as inhibitors; Drosophila S2 Gal4-RORgamma UAS-luciferase reporter, 20 h; P51450; AID 2551; actives 5.4% (n = 310,000); note: potency is the fitted concentration of half-maximal effect; nearly all actives have a fitted effect of over 60% in size
Target sequence (P51450 whole entry, looked up, the tested form may be a part): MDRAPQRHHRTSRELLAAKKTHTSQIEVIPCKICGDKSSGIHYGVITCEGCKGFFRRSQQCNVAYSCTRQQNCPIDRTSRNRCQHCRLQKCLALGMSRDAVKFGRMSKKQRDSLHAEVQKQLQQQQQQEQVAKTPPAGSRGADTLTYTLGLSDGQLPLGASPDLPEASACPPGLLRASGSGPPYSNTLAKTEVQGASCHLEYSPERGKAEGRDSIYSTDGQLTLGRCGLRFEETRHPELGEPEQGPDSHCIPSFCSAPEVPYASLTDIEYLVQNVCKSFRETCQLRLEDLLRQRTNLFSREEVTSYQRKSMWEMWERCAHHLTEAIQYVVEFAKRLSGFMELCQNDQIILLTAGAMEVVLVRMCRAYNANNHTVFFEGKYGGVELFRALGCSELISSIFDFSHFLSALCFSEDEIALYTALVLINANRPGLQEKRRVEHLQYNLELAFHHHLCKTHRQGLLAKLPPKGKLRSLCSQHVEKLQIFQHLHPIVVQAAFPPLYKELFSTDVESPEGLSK
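Read-out: Photinus luciferase luminescence; inhibitors lower reporter signal. Insect Schneider cells with Gal4-ROR gamma fusion under metallothionein promoter, UAS reporter; 700 uM final copper sulfate induction, 20 hr, ambient temperature.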
ELG1 DNA repair = inhibitors of ELG1-dependent DNA repair in HEK293T cells; actives 2.3% (n = 330,000); HEK293T ELG1-luciferase reporter, luminescence, 16 h; DNA damage induced by 5-fluorouridine; Potency, µM (top dose mostly 46.1 µM), inactives show top-dose activity change, negative = inhibition, most hits filed as inhibitors; AID 504467; note: potency is the fitted concentration of half-maximal effect; nearly all actives have a fitted effect of over 55% in size
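Quantitative HTS, concentration-response format. 2,000 cells/well co-treated with 5-fluorouridine and compound, 16 hr in 5% CO2 at 37 °C; ONE-Glo luminescence read after 30 min.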
DT40 TDP1 no CPT = qHTS for Inhibitors of human tyrosyl-DNA phosphodiesterase 1 (TDP1): qHTS in cells in absence of CPT; DT40 Tdp1-/- hTDP1 cells, no CPT, ATP luminescence, 48 h; Potency, µM (titrated, usually from 46.2 µM), for inactives: at the top dose activity change, negative = growth inhibition, usual class: inhibitors; actives 15% (n = 420,000); AID 686978, 2013; note: potency is the fitted concentration of half-maximal effect; nearly all actives have a fitted effect of over 55% in size
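Compound effects on proliferation are scored in DT40 Tdp1-/-;hTDP1 cells in the absence of CPT. ATP levels (CellTiter-Glo luminescence) are recorded after a ≥48 hr, 37 °C incubation.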
TDP1 cell CPT = growth inhibition of DT40 Tdp1-/-;hTDP1 cells with camptothecin (screen for TDP1 inhibitors). AID 686979. chicken DT40 Tdp1-/-;hTDP1 cells + 20 nM CPT, ATP luminescence, 48 h. actives 12% (n = 420,000). Potency, µM (highest dose often 46.2 µM), inactives show top-dose activity change, negative = growth inhibition, most hits filed as inhibitors; note: potency is the fitted concentration of half-maximal effect; nearly all actives have a fitted effect of over 55% in size
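Cell growth measured by CellTiter-Glo luminescence after a minimum 48 h, 37 C compound exposure with 20 nM CPT in Tdp1-knockout DT40 cells stably expressing hTDP1, seeded 400/well; qHTS titration format.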
* = called active by the depositor; u = inconclusive; x = not tested or not shown; [ ] = another dose, or the depositor's remark. Unless noted, calls come from the whole dose curve; as a rule, active = well fitted curve in the direction sought with a large enough effect; inconclusive = small, poorly fitted or top-dose-only effect, or another doubt; inactive = no such curve, though single readings can be large; an effect the other way counts as inactive or inconclusive. % is set by controls: 0 for no effect and ±100 for the full control effect.

SMILES	IL1B secr inh	VP16 counter	RORgamma inh	ELG1 DNA repair	DT40 TDP1 no CPT	TDP1 cell CPT
COc1cc(-c2noc(-c3cc(C)[nH]n3)n2)cc(OC)c1OC	x	x	x	x	u	-20.4%
CC1(C)CC(=O)CC2(C1)NCC(c1ccccc1)c1c2[nH]c2ccccc12 (stereo not drawn)	-68.5*	10.8%	44.8%	u	u	u
O=C(CCCC(=O)c1ccccc1)Nc1ccc(O)cc1	5.1	u	-57.8%	u	u	u
CC(C)OCCCNC(=O)c1cc(-c2cccs2)nc2ccccc12	25.3	1.9%	-4.9%	u	u	16.4µM*
CC(=O)OC[C@H]1O[C@@H](CCO/N=C2/[C@H]3O[C@@H]3[C@@H](O)[C@H]3[C@H]2CCn2c(=O)n(-c4ccccc4)c(=O)n23)C=C[C@@H]1OC(C)=O	x	-13.4%[10 µM]	29.0%[10 µM]	x	x	x
COC(=O)CSc1nnc(-c2ccccc2O)n1-c1ccc(C)cc1	5.1	u	u	-2.9%	-12.3%	-11.0%
O=C(NCc1ccco1)c1cnn2c(C(F)(F)F)cc(-c3ccccc3)nc12	u	11.2µM*	15.8µM*	u	u	u
O=c1c2ccccc2ncn1-c1ccc(Cl)c(Cl)c1	2.2	-11.1%	u	17.7%	3.2%	-15.7%
CN(C(=O)C1=CC(c2ccc3c(c2)OCO3)=NS(=O)(=O)N1C)c1ccccc1	x	x	x	x	-11.6%	-11.4%
COc1cccc(NC(=O)Cn2c(=O)n(-c3cccc(OC)c3)c(=O)c3c4c(sc32)CCCC4)c1	x	x	x	x	18.4µM*	13µM*
Cc1ccc(NC(=O)N2CCCC2C(=O)Nc2c(C)cc(C)cc2C)cc1 (stereo not drawn)	29.0	-2.2%	7.4%	28.1%	-12.1%	-1.0%
O=C1Cc2ccccc2C(=O)N1	107.1	x	x	x	1.16µM*	1.46µM*
Cc1nc(NC(=O)c2cc3c(s2)CCCCC3)sc1C(=O)N(C)C	-53.5*	20.8%	15.8%	u	u	u
COc1ccc(S(=O)(=O)N2CCN(CCOc3ccc(Br)cc3)CC2)cc1OC	-21.0	x	x	u	14.6µM*	u
Fc1cccc(Cc2noc(CN3CCCCC3CCc3ccccn3)n2)c1 (stereo not drawn)	-79.3*	u	-7.4%	u	u	8.1%
Cc1nccn1CC(=O)N/N=C/c1ccccc1O	119.9	u	3.98µM*	u	20.6µM*	u
Cc1cccc(NC(=O)C2CCN(c3nnc(C)c4c(C)n(-c5ccccc5)nc34)CC2)c1C	x	x	x	x	14.0%	-16.4%
O=C(O)c1ccc(C2CCCCC2)cn1	-2.3	u	7.94µM*	6.8%	u	u
C[C@@H]1CN([C@@H](C)CO)C(=O)c2cc(NC(=O)CCC(F)(F)F)ccc2O[C@H]1CN(C)S(=O)(=O)c1ccc(Cl)cc1	-2.8	x	x	-20.6%	-23.0%	-21.6%
CN(Cc1ccccc1)C(=O)c1ccc2c(c1)N(Cc1ccccc1F)C(=O)c1ccccc1S2(=O)=O	x	x	x	x	9.2µM*	u
CCOc1ccc(C(=O)Nc2ccccc2N2CCCC2)cc1	3.7	-9.2%	-18.9%	21.2%	u	u
CCOc1ccc(NC(=O)CC2C(=O)N(c3cccc(C)c3)C(=O)N2Cc2cccs2)cc1 (stereo not drawn)	x	x	x	x	20.6µM*	u
CC(=O)c1c(N)[nH]c(-c2ccccc2)nc1=S	13.1	0.794µM*	0.316µM*	-29.0%	6.51µM*	6.51µM*
O=C(Nc1ccc2c(c1)OCO2)c1cc(C2CCCCN2S(=O)(=O)Cc2ccccc2)on1 (stereo not drawn)	u	x	x	x	-25.3%	-9.7%
COc1ccc(-c2cc(=O)oc(-c3cccc(C)c3)n2)cc1	0.0	-2.4%	1.2%	7.0%	18.4µM*	u
SMILES	IL1B secr inh	VP16 counter	RORgamma inh	ELG1 DNA repair	DT40 TDP1 no CPT	TDP1 cell CPT
Cc1ccc(S(=O)(=O)N(C)c2ccc(C(=O)NCC(c3ccco3)N3CCCC3)cc2)cc1 (stereo not drawn)	-16.8	x	x	x	16.4µM*	u
CCOC(=O)Cn1nnc2c(sc3nc4c(c(-c5ccccc5)c32)CCC4)c1=O	-3.7	-2.1%	0.7%	10.9%	16.4µM*	20.6µM*
COc1ccc(S(=O)(=O)N2CCN(C)CC2)cc1C(=O)Nc1ccccc1	3.0	x	x	5.8%	-2.2%	15.6%
CCN(CC)CC(O)Cn1c(C)c(-c2ccccc2)c2cc([N+](=O)[O-])ccc21 (stereo not drawn)	-76.6*	-19.9%	u	-2.5%	9.2µM*	20.6µM*
CC(C)C1C(=O)Nc2ccc(S(=O)(=O)NCCc3ccc(Cl)cc3)cc21 (stereo not drawn)	x	x	x	x	23.1µM*	u
CCC(Oc1ccccc1)C(=O)Nc1cc(C)on1 (stereo not drawn)	13.9	15.8%	30.6%	u	-9.4%	-22.4%
CC(C)CNc1ncnc2c1ncn2[C@H]1CN(CCc2ccccc2)C[C@@H](CO)O1	-71.1*	x	x	x	-28.1%	-10.3%
CCn1c(CNc2ccc(Cl)cc2)nnc1SCc1ccc(Cl)cc1	-1.7	-3.3%	43.2%	u	18.4µM*	u
CN(Cc1ccccc1)Cc1ccccc1C(O)c1ccccc1 (stereo not drawn)	9.1	x	x	x	u	u
CC(=O)Nc1ccc(CN2CCC2(C)C(=O)NC2CCN(Cc3ccccc3)CC2)cc1 (stereo not drawn)	-9.7	x	x	x	-6.9%	-20.7%
COc1cccc([C@@H]2Oc3ccc(OC)cc3/C(=N/O[C@@H](C)CN3CCCCc4nc(C)c(C)cc43)[C@@H]2O)c1	x	10.5%[10 µM]	-15.4%[10 µM]	x	x	x
Nc1ncnc2c1ncn2[C@@H]1O[C@H](CNCc2ccc(OCC(=O)Nc3nccs3)cc2)[C@@H](O)[C@H]1O	3.4	x	x	u	-6.9%	-13.6%
Cc1ccc2nc(N(Cc3cccnc3)C(=O)COc3ccccc3)sc2c1	x	x	x	x	-8.3%	u
CCOc1ccc(N2C(=O)CC(Cc3ccc(Br)cc3)C2=O)cc1 (stereo not drawn)	-7.1	x	x	-4.9%	-25.8%	-16.3%
CC(C)(C)C(=O)NCc1ccc(C(=O)CSc2nnc3n2CCCCC3)s1	13.4	x	x	x	-2.6%	-8.3%
Clc1cccc(/C=N/Nc2nnc(Cl)c3ccccc23)c1	u	u	3.16µM*	u	-23.6%	u
CC[C@]1(C(=O)OC)[C@H]2C(=O)N(Cc3ccccc3)C(=O)[C@H]2[C@H]2CN(C)C(=NC)N21	31.8	x	x	20.2%	-5.1%	14.7%

Screening results from PubChem BioAssay.
